Screening data as filed in PubChem BioAssay.
An excerpt weighted towards active compounds, which were near 4.6% of everything screened.
DAX1 inh-1: DAX1 (NR0B1) inhibition, primary screen | HEK293T StAR-luciferase reporter, SF-1/DAX-1 repression relief | inhibition, % at 6.8 µM | hit rate 1.1% among 370,000 | AID 652010;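 active = inhibition above the mean over all tested compounds plus 3 SD, cut at about 3.6% in these data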;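 also: 0% = DAX-1 cells with DMSO and 100% = cells lacking DAX-1 with DMSO; higher inhibition means more luminescence from relief of DAX-1 repression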
DAX1 inh-2: inhibitors of human orphan nuclear receptor DAX1 (NR0B1); inhibition, % at 6.75 µM; P51843; hit rate 0.99% among 340,000; HEK293 Gal4-DAX1 luciferase reporter, luminescence;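 active = inhibition above the mean over all tested compounds plus 3 SD, cut at about 4.2% in these data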;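 also: 0% = DAX1-transfected cells with DMSO and 100% = empty-vector control cells with DMSO; inhibition shows as a rise in luminescence from relieved DAX1 repression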
hgDAF-12 ag: agonists of H. glycines DAF-12 nuclear receptor. HEK293 GAL4-hgDAF12 UAS-luciferase reporter, agonist luminescence; normalized to butyrate control. activation, % at 6.8 µM. hit rate 1.8% among 370,000. AID 687014;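 active = activation above a cutoff set at the mean of all screened compounds plus 3 SD, cut at about 10% in these data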;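 also: 0% = DMSO wells and 100% = sodium butyrate wells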
ssDAF12 agonist: activates DAF-12 receptor from parasite S. stercoralis; AID 652126; HEK293 ssDAF-12/GRIP1 lit1-tk-luc reporter, luminescence; % of 3 µM dafachronic acid response; activation, % at 6.8 µM; hit rate 1% among 370,000;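 active = activation above the mean over all tested compounds plus 3 SD, cut at about 0.9% in these data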;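 also: 0% = DMSO-only wells and 100% = 3 µM delta7-dafachronic acid wells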
Wee1 degr inh: blocks degradation of human Wee1 kinase; P30291; HeLa Luc-Wee1K328M stability, luciferase luminescence; 100% = proteasome inhibitor MG132 effect; reporter increase, % at 5 µM; hit rate 1.2% among 220,000; AID 1321;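 active = activation above the mean of all tested compounds plus 3 SD, set per screening run, cut at about 8.8% in these data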;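 also: cells exposed to compound for 20 h before luminescence read; 0% = DMSO alone and 100% = MG132 at 30 µM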
Target sequence (P30291 whole entry K328M): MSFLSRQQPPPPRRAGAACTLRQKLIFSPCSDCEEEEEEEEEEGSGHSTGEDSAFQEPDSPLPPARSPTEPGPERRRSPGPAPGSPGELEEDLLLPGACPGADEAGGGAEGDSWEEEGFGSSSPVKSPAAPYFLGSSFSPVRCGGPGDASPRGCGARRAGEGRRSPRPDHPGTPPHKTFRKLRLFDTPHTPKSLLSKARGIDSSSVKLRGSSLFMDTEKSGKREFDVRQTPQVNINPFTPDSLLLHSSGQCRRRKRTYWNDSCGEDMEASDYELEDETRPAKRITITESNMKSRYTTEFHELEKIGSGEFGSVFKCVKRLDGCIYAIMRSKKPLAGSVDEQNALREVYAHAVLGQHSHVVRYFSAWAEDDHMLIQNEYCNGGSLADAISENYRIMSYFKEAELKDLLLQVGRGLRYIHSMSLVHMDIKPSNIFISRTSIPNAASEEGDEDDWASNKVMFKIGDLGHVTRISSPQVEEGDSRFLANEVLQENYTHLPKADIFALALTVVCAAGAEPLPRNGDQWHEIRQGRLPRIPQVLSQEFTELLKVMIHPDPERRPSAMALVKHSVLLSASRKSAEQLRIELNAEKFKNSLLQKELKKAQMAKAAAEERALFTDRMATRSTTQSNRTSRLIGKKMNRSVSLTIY
hcDAF12 agonist: activators of H. contortus DAF-12 nuclear receptor. hit rate 1.4% among 370,000. activation, % at 6.8 µM. HEK293 hcDAF-12 lit1-tk-luc reporter, luminescence; 0% DMSO, 100% Δ7-dafachronic acid;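 active = activation above the mean of all tested compounds plus 3 SD, cut at about 5.5% in these data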;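 also: 100% = response to 3 µM Δ7-dafachronic acid high control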
The depositor's hits bear a star; nt = not tested or not shown.

SMILES	DAX1 inh-1	DAX1 inh-2	hgDAF-12 ag	ssDAF12 agonist	Wee1 degr inh	hcDAF12 agonist
COc1ccc(-c2cc(C(=O)Nc3c(C)n(C)n(-c4ccccc4)c3=O)c3ccccc3n2)cc1	-1	0	-2	-1	nt	-2
COc1ccc(CCNS(=O)(=O)CCNC(=O)c2ccccc2)cc1	-1	-1	1	-1	nt	0
O=C(O)C1CCCCC1C(=O)N1CCCC1 (centres undefined)	1	0	2	1.5*	1	0
C/C(CC(=O)NCc1ccccc1Cl)=N/NC(=O)c1ccccn1	2	0	11*	0	nt	5
O=C(COc1ccc2ccccc2c1)NNC(=O)Cc1ccccc1	0	-1	-1	-1	-1	1
CC(=O)Nc1cc(-c2cccc(C(=O)N(C)C)c2)cn2c(-c3cccc(C(F)(F)F)c3)cnc12	0	nt	-6	-2	nt	-3
CC(=O)Nc1ccc(S(=O)(=O)N2CCC(c3nc4ccc(C)cc4[nH]3)CC2)cc1	0	4.4*	0	-2	-3	-1
Cc1cc(Cl)ccc1Nc1ncccc1C(N)=O	1	9.6*	9	-1	2	2
Cc1ccc(NC(=O)COC(=O)C2=COCCO2)cc1	0	1	0	-1	-1	1
O=C(NCCc1ccc(F)cc1)c1cc2ccccc2oc1=O	0	4.3*	-1	-1	nt	3
COc1cc(NS(=O)(=O)c2cc3[nH]c(=O)c(=O)[nH]c3cc2C)cc(OC)c1OC	1	4.8*	-2	-1	nt	5
C=C(C)Cn1c(SCC(=O)NN=Cc2c(O)ccc3ccccc23)nnc1-c1ccc(Br)cc1	-5	nt	1	-2	nt	-4
Cc1cc(C)nc(N(C#N)C(C)C(=O)N(C)C)n1 (centres undefined)	0	0	0	-1	2	-1
O=S1(=O)c2ccc(Br)cc2OC[C@@H](Cc2ccccc2)N1Cc1cn(Cc2ccc(C(F)(F)F)cc2)nn1	1	nt	0	0	nt	2
CCOC(=O)CCC(=O)N1CCOCCN(C(=O)CCC(=O)OCC)CCOCC1	0	1	1	-2	-1	0
COc1ccc(/C(O)=C2/C(=O)C(=O)N(c3ccccn3)C2c2ccc(OC)cc2)cc1 (centres undefined)	0	1	-2	-1	nt	2
NCCCn1c(C(=O)c2cc(Cl)c(N)c(Cl)c2)c2ccc(C(F)(F)F)cc2[n+]1[O-]	0	2	1	0	nt	6.5*
Cc1cccc(NNC(=S)Nc2c(C)cccc2C)c1	0	-1	-2	-1	nt	-1
O=S1(=O)N=C(N/N=C/c2cccs2)c2ccccc21	0	4.5*	1	-1	nt	-1
CCCCC(=O)N(C)c1c(CC)nc2c(OCc3ccc(C(F)(F)F)cc3)cccn12	-2	nt	-4	-1	nt	-3
O=C(C[C@H]1C/C=C\CC[C@@H](Cc2ccc(F)cc2)C(=O)OC[C@H]2CCCN2C1=O)N[C@@H](CO)Cc1ccccc1	0	0	-1	-2	nt	-2
O=C(Nc1cccc2ccccc12)ON=C1CCCCC1	0	nt	-1	1.0*	nt	2
Cc1cccc(CNC(=O)c2sc(=O)n(Cc3ccc(S(C)(=O)=O)cc3)c2C)c1	-1	nt	1	-2	nt	-2
C1CCN(c2nc3nonc3nc2N2CCCCC2)CC1	nt	0	nt	nt	10*	nt
COc1cccc(-c2cc3nc(NCc4cccnc4)n(C)c(=O)c3s2)c1	2	nt	9	1.0*	nt	5
SMILES	DAX1 inh-1	DAX1 inh-2	hgDAF-12 ag	ssDAF12 agonist	Wee1 degr inh	hcDAF12 agonist
O=C(Cc1c(F)cccc1Cl)Nc1nc2ccccc2s1	0	1	6	-2	0	0
CCN1C[C@@H]2[C@@H]3C(=O)N(Cc4ccccc4)C(=O)[C@@H]3[C@](C)(C1=O)N2C(=O)c1ccc(Cl)cc1	0	0	0	-1	nt	-2
COc1cc(Cl)ccc1OC1(C)CCN(Cc2cccc(OC)c2OC)C1 (centres undefined)	0	nt	-2	-2	nt	0
COc1ccc(NC(=O)C(c2ccnc3ccccc23)n2c(=O)c(-c3ccccc3)nc3ccccc32)cc1 (centres undefined)	-1	nt	-1	0	nt	5.6*
COc1ccc(NC(=O)c2cc(-c3ccc(F)cc3C)n[nH]2)cc1OC	2	nt	-4	-1	nt	-3
CN(C)CCNC(=O)c1ccccc1	1	3	-1	-1	0	2
COc1ccc(-n2cc(CNCC3CC(=O)N(C4CC4)C3)c(-c3ccccc3Cl)n2)cc1 (centres undefined)	0	1	1	-2	0	-2
COc1ccc2nc(-c3ccc(CN4CCC5(CC4)CNc4ccccc45)cc3)c(-c3ccccc3)nc2c1	-1	nt	4	-1	nt	-1
O=C(/C=C/c1cccs1)c1ccc(N2CCOCC2)cc1	1	3	11*	0	-3	3
O=C(NC(Cc1c[nH]c2ccccc12)C(=O)O)c1ccccc1 (centres undefined)	1	1	1	1.2*	-1	3
COC(=O)c1cc(C(=O)Nc2ccc(Cl)cn2)cc([N+](=O)[O-])c1	-1	0	3	-1	9.0*	0
COP(=O)(CC(=O)OC(C)(C)C)C(CC(C)C)NC(=O)OCc1ccccc1 (centres undefined)	-1	nt	-1	-1	nt	0
O=C1CCc2cc(S(=O)(=O)Nc3ccc(F)cc3)cc3c2N1CC3	1	-1	-2	-1	nt	-1
Cc1cc(C)cc(N(C(=O)C(F)(F)F)C(C(=O)NC2CCCCC2)c2cccs2)c1 (centres undefined)	-1	0	0	-1	11*	0
CCCOc1ccc(N2C(=O)CC(N3CCN(c4ccc([N+](=O)[O-])cc4)CC3)C2=O)cc1 (centres undefined)	-1	5.2*	-2	-2	nt	-4
CC(C)CN(C(=O)COc1ccccc1C(=O)NCc1ccccc1)C1CCS(=O)(=O)C1 (centres undefined)	0	0	-1	-1	nt	2
CCCCNC(=O)C1CCN(Cc2ccc(OCc3ccccc3)cc2)CC1	0	0	11*	0	-1	0
CC(Oc1ccccc1)C(=O)Nc1ccc(F)c(S(=O)(=O)N2CCOCC2)c1 (centres undefined)	0	-2	2	-1	nt	-1
COc1c(N)c2c(c([N+](=O)[O-])c1OC)C(=O)OC2	1	1	-2	1	nt	-1
COc1ccc(CCNC(=O)Cn2nc(C(=O)O)c3ccccc3c2=O)cc1OC	1	0	0	-1	-1	0
CCN1CCN(C(=O)c2cc3sccc3n2CC(=O)c2ccccc2)CC1	2	0	0	1.2*	-1	2
CCc1ccc(NC(=O)c2ccc3nc(N)sc3c2)cc1	1	1	5	-1	2	0
Cc1cccc(C(=O)N/N=C/c2coc3ccccc3c2=O)c1	1	0	1	0	nt	1
